Source: PubChem BioAssay (Tox21)
Inconclusive results are not listed. Values without a mark were called inactive. Calls of active or inactive are those of the source. Calls come from the whole dose curve; as a rule, active = well fitted activation curve with a large enough effect in the signal ratio in the repeat runs (not every such curve was filed as active); inconclusive = weak or mixed curves; inactive = flat fitted curve, though single readings scatter; the % refers to the signal ratio.

Experiment: qHTS assay to identify small molecule agonists of the TGF-beta/Smad signaling pathway (AID 1346859)
Settings: SBE-bla HEK293T, TGF-beta/Smad beta-lactamase reporter, 5 h; series mostly up to 76.8 µM; activation: at the top concentration
Source text: U.S. Tox21 Program National Center for Advancing Translational Sciences [NCATS] NIH Chemical Genomics Center [NCGC] U.S. Environmental Protection Agency [EPA] National Institutes of Environmental Health Sciences [NIEHS] National Toxicology Program [NTP] U.S. Food and Drug Administration [FDA] Tox21 Assay Overview: Transforming growth factor beta (TGF-beta) superfamily consists of a large number of structurally related dimeric proteins that act as hormones or local mediators in regulating a wide range of biological functions. This superfamily includes TGF-betas themselves, the bone morphogenetic proteins (BMPs) and the activins. These ligands induce oligomerization of serine/threonine receptor kinases and phosphorylate the cytoplasmic signaling molecules of Smad protein family. CellSensor SBE-bla HEK 293T cell line (Life Technologies, Carlsbad, CA), responsive to TGF-beta was used to screen Tox21 10K compound library for identification of agonists/antagonists of the Smad signaling pathway. This cell line contains a beta-lactamase reporter gene under control of the Smad binding element (SBE) stably integrated into HEK 293T cells.
Tox21 Assay Protocol Summary: SBE-bla HEK 293T cells were dispensed at 4,000/well in 6 uL of assay medium into black wall/clear-bottom 1536-well plates using a Multidrop Combi (ThermoFisher Scientific, Waltham, MA) dispenser. After the assay plates were incubated at 37 C and 5% CO2 for an overnight, 23 nL of compounds dissolved in DMSO, positive controls or DMSO only was transferred to the assay plate by a Pintool station (Kalypsys, San Diego, CA). The assay plates were incubated at 37 C and 5% CO2 for 5 hr. One uL of LiveBLAzer B/G FRET substrate (Life Technologies) was added using a Flying Reagent Dispenser (Aurora Discovery, San Diego, CA) and the plates were incubated at room temperature for 2 hr. Fluorescence intensity (405 nm excitation, 460 nm and 530 nm emissions) was measured using an Envision plate reader (PerkinElmer, Shelton, CT).
% is set by controls: 0 for no effect and ±100 for the full control effect.

**Q.** With `CCCCCCCCCCC=CC1CC(=O)OC1=O` (stereo not given) as the compound, how does the outcome read?
**A.** Its outcome is “inactive”.

**Q.** For `CCCCCCOC(C)=O`, which outcome is on record?
**A.** Its outcome is “inactive”.

**Q.** With `Nc1cc(-c2ccncc2)c[nH]c1=O` as the compound, how does the outcome read?
**A.** Its outcome is “inactive”.

**Q.** With `Cc1cc(O)cc(C)c1Cl` as the compound, how does the outcome read?
**A.** The outcome was “inactive”.

**Q.** Which outcome does the source give for `CCCCOCCO` here?
**A.** Its outcome is “inactive”.

**Q.** For `Clc1ccc(Cl)c(Cl)c1Cl`, which outcome is on record?
**A.** Its outcome is “inactive”.

**Q.** With `Clc1cc(Cl)c(Cl)cc1Cl` as the compound, how does the outcome read?
**A.** The outcome was “inactive”.

**Q.** Which outcome does the source give for `CCCCC(CC)C(=O)OCCOCCOCCOC(=O)C(CC)CCCC` (stereo not given) here?
**A.** The outcome was “inactive”.

**Q.** For `O=C(O)c1ccc([N+](=O)[O-])cc1`, which outcome is on record?
**A.** Its outcome is “inactive”.

**Q.** Which outcome does the source give for `Oc1ccc2ccccc2c1` here?
**A.** The outcome was “inactive”.

**Q.** Which outcome does the source give for `CC[Si](OC(C)=O)(OC(C)=O)OC(C)=O` here?
**A.** Its outcome is “inactive”.

**Q.** Which outcome does the source give for `O=C(c1ccc(O)cc1)c1ccc(O)cc1O` here?
**A.** Its outcome is “inactive”.

**Q.** Which “activation” value does the source give for `C=C1CC[C@H](O)CC1=C/C=C1\CCC[C@]2(C)[C@@H]([C@H](C)/C=C/[C@H](C)C(C)C)CC[C@@H]12` here?
**A.** The value was -0.677%.

**Q.** With `C=CC(=O)OCCCCCCCC(C)C` as the compound, how does the outcome read?
**A.** The outcome was “inactive”.

**Q.** Which outcome does the source give for `CCCCC(CC)COC(=O)/C=C\C(=O)OCC(CC)CCCC` (stereo not given) here?
**A.** The outcome was “inactive”.

**Q.** Which outcome does the source give for `O=c1c(-c2ccc(O)cc2)coc2cc(O)ccc12` here?
**A.** Its outcome is “inactive”.

**Q.** For `O=[N+]([O-])c1cc(N(CCO)CCO)ccc1NCCO`, which outcome is on record?
**A.** The outcome was “inactive”.

**Q.** Which outcome does the source give for `S=c1nc[nH]c2nc[nH]c12` here?
**A.** The outcome was “inactive”.

**Q.** With `C[C@@H](O)[C@H]1C(=O)N2C(C(=O)O)=C(S[C@@H]3CN[C@H](C(=O)N(C)C)C3)[C@H](C)[C@H]12` as the compound, how does the outcome read?
**A.** Its outcome is “inactive”.

**Q.** With `COC(=O)c1ccc(C(=O)OC)cc1` as the compound, how does the outcome read?
**A.** Its outcome is “inactive”.

**Q.** Which outcome does the source give for `NC(=O)NNc1ccccc1` here?
**A.** Its outcome is “inactive”.

**Q.** Which outcome does the source give for `CCCCC(CC)COC(=O)CCCCCCCC(=O)OCC(CC)CCCC` (stereo not given) here?
**A.** Its outcome is “inactive”.

**Q.** With `Oc1ccc2ccccc2c1N=Nc1ccccc1` as the compound, how does the “activation” value read?
**A.** Its value is -14.8%.

**Q.** Which outcome does the source give for `NCc1cccc(CN)c1` here?
**A.** Its outcome is “inactive”.

**Q.** Which outcome does the source give for `CCC(=O)O` here?
**A.** The outcome was “inactive”.

**Q.** For `CCCCOCCOCCOC(=O)CCCCC(=O)OCCOCCOCCCC`, which outcome is on record?
**A.** The outcome was “inactive”.

**Q.** With `OCC1CCCO1` (stereo not given) as the compound, how does the outcome read?
**A.** The outcome was “inactive”.

**Q.** For `CCc1ccccc1O`, which outcome is on record?
**A.** Its outcome is “inactive”.

**Q.** With `CC(C)n1c(/C=C/[C@@H](O)C[C@@H](O)CC(=O)O)c(-c2ccc(F)cc2)c2ccccc21` as the compound, how does the outcome read?
**A.** Its outcome is “inactive”.

**Q.** For `C/C=C(C)/C=C/C=C(C)C`, which outcome is on record?
**A.** The outcome was “inactive”.

**Q.** Which outcome does the source give for `C=C1C2CCC(C2)C1(C)C` (stereo not given) here?
**A.** The outcome was “inactive”.

**Q.** Which outcome does the source give for `CCCCCCCCCCCCN` here?
**A.** Its outcome is “inactive”.

**Q.** With `Cc1cc(NS(=O)(=O)c2ccc(N)cc2)no1` as the compound, how does the outcome read?
**A.** The outcome was “inactive”.

**Q.** For `C=C(C)C(=O)OCCCCCC`, which outcome is on record?
**A.** The outcome was “inactive”.

**Q.** For `CN(CCOc1ccc(CC2SC(=O)NC2=O)cc1)c1ccccn1` (stereo not given), which “activation” value is on record?
**A.** The value was -4.12% [at 35.3 µM].

**Q.** With `CCCCCCCCCCCCOCC1CO1` (stereo not given) as the compound, how does the outcome read?
**A.** The outcome was “inactive”.

**Q.** Which outcome does the source give for `COCC(C)O` (stereo not given) here?
**A.** The outcome was “inactive”.

**Q.** For `CC(=O)Nc1ccc(C(=O)O)cc1`, which outcome is on record?
**A.** Its outcome is “inactive”.

**Q.** For `CCOC(=O)C1OC1c1ccccc1` (stereo not given), which outcome is on record?
**A.** Its outcome is “inactive”.

**Q.** For `CC1COc2ccccc2N1C(=O)C(Cl)Cl` (stereo not given), which outcome is on record?
**A.** Its outcome is “inactive”.
